# From the supplement of paper PMC6411743
# ± gives the standard deviation of the averaged measurements. Of roughly 5,400 targets only a part is listed; those with the largest changes were picked by preference.
# Compound: Nc1nc2c(ncn2[C@@H]2O[C@H](COP(=O)(O)OP(=O)(O)OP(=O)(O)O)[C@@H](O)[C@H]2O)c(=O)[nH]1 [guanosine triphosphate]
# Assay: NP40-soluble protein abundance relative to vehicle (solubility fold change) (ratio); higher = more soluble protein in presence of GTP
# Procedure: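 Solubility proteome profiling in Jurkat crude lysate. Lysate was treated with Mg-GTP (0.1-10 mM) for 10 min at room temperature and 3 min at 37 °C, then solubilised with 0.8% NP40 and benzonase, followed by ultracentrifugation. Proteins were quantified by TMT10 LC-MS/MS; the value is the NP40-soluble abundance relative to the NP40-processed vehicle, from 3 independent experiments.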
# Chain of UniProt Q9Y421 (Q9Y421 whole entry, one chain of several): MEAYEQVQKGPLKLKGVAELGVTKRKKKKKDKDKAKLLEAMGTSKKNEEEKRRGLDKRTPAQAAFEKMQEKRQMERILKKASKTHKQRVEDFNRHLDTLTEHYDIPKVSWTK
# Chain of UniProt Q02241 (Q02241 whole entry, one chain of several): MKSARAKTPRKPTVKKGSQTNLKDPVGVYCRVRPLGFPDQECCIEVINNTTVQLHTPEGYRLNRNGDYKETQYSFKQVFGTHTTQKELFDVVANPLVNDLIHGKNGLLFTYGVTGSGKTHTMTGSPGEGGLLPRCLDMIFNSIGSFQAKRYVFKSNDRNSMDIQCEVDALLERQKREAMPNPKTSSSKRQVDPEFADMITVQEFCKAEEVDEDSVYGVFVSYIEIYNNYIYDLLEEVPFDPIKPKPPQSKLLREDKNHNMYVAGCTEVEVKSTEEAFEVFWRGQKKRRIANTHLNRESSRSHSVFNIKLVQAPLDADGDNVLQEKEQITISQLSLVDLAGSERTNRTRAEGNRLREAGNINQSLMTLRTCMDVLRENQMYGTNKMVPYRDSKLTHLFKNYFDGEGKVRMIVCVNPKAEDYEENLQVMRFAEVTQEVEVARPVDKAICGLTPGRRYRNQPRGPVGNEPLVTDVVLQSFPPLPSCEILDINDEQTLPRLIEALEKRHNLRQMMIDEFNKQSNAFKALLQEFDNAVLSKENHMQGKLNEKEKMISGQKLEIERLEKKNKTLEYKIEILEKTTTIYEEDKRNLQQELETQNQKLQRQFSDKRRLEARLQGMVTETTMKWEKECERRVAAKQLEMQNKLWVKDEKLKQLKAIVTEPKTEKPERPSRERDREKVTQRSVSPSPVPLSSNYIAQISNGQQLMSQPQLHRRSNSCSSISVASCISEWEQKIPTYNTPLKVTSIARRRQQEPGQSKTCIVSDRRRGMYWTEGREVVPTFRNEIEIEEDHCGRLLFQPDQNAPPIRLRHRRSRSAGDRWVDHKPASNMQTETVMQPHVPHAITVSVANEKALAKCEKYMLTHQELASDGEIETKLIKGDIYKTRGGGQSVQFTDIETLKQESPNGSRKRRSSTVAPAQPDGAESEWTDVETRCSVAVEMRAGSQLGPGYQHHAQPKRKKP
# Chain of UniProt O60216 (O60216 whole entry): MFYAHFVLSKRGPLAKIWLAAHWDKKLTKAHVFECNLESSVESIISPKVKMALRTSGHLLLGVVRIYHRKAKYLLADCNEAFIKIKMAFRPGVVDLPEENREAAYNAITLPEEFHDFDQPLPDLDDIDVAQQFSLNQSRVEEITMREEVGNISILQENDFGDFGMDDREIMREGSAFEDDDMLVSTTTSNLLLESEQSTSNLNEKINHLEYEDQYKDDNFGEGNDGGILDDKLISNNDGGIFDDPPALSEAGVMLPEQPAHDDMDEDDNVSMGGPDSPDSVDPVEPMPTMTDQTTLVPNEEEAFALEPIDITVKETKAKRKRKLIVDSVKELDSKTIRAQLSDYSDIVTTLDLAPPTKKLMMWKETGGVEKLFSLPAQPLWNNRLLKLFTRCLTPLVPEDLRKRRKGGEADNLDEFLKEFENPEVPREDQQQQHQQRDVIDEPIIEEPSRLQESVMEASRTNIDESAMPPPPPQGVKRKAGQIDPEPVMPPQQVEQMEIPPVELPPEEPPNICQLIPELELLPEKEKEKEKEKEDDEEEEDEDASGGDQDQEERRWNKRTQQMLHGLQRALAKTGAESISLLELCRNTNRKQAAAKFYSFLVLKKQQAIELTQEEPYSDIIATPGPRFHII
# Chain of UniProt P12931 (P12931 whole entry, looked up): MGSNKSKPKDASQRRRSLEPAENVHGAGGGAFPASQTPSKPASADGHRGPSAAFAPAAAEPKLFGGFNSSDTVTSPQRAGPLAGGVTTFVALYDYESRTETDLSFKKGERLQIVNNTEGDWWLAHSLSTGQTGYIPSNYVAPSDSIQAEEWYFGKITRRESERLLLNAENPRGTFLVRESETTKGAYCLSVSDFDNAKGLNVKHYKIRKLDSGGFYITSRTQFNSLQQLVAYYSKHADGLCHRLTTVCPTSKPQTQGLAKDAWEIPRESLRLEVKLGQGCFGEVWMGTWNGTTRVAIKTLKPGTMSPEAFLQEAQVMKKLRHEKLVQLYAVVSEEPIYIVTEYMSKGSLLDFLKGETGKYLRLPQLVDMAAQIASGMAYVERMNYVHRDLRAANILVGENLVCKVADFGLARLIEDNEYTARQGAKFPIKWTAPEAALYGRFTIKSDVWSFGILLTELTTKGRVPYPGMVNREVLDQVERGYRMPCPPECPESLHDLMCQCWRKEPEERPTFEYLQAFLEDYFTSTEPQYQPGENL
# Chain of UniProt P46109 (P46109 whole entry): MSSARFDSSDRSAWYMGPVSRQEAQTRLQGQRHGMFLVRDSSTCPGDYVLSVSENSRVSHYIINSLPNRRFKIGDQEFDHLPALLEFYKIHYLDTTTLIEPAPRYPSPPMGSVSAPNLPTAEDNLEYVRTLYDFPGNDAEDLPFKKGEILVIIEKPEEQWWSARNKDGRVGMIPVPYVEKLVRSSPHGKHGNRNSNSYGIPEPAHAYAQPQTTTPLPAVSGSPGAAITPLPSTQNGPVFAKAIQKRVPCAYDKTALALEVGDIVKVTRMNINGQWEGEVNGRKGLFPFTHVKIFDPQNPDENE
Target,NP40-soluble protein abundance (concentration: 0.1mM),NP40-soluble protein abundance (concentration: 0.5mM),NP40-soluble protein abundance (concentration: 1mM),NP40-soluble protein abundance (concentration: 2mM),NP40-soluble protein abundance (concentration: 4mM),NP40-soluble protein abundance (concentration: 6mM),NP40-soluble protein abundance (concentration: 8mM),NP40-soluble protein abundance (concentration: 10mM)
H7BYN4|Q02241|Q02241-2|Q02241-3 (UniProt Q02241),1.1 ± 0.048,1.03 ± 0.036,1.0707 ± 0.00082,1.09 ± 0.021,1.114 ± 0.0076,1.13 ± 0.046,1.12 ± 0.084,1.09 ± 0.041
K7EIY1|Q9Y421 (UniProt Q9Y421),1.045 ± 0.0048,0.987 ± 0.15,1.07 ± 0.11,1.14 ± 0.14,1.25 ± 0.12,1.21 ± 0.2,1.24 ± 0.11,1.37 ± 0.088
CRKL (UniProt P46109),0.973 ± 0.029,0.958 ± 0.058,0.967 ± 0.092,0.932 ± 0.073,0.921 ± 0.076,0.906 ± 0.089,0.923 ± 0.093,0.876 ± 0.086
UniProt P12931|P12931-2,1.05 ± 0.05,1.05 ± 0.063,0.955 ± 0.018,0.9845 ± 0.0092,0.905 ± 0.063,0.896 ± 0.015,0.894 ± 0.052,0.837 ± 0.074
RAD21 (UniProt O60216),0.975 ± 0.037,0.991 ± 0.03,1.06 ± 0.023,1.07 ± 0.044,1.09 ± 0.028,1.07 ± 0.038,1.11 ± 0.062,1.12 ± 0.092
